Assay outcomes: PubChem, National Center for Advancing Translational Sciences (NCATS)
Only some compounds are listed: those with a hit (about 3.7% of all), similar ones and a draw of the others.
ATXN2 expr inh = Primary qHTS for Inhibitors of ATXN expression; HEK-293 ATXN2-luciferase reporter, luminescence, 24 h; Potency, µM (highest dose often 57 µM), inactives show top-dose activity change, negative = inhibition, most hits filed as inhibitors; actives 0.72% (n = 360,000); further: on the % scale 0 is the no-effect control and ±100 the full control effect; nearly all actives have a fitted effect of over 55% in size
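qHTS (up to 57 uM final) was run with 24 h compound exposure of reporter cells at 37 °C. Each well was multiplexed: SteadyGlo luminescence measured ATXN2-luciferase expression after a fluorogenic Gly-Phe-AFC viability readout (25 uM final).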
ATXN viability = Viability Counterscreen for Primary qHTS for Inhibitors of ATXN expression; S2 cells (HEK-293 line with an ATXN2-luciferase reporter) viability, CellTiter-Fluor protease fluorescence, 24 h; Potency, µM (titrated, usually from 56.7 µM), most hits filed as cytotoxic; actives 0.49% (n = 400,000); AID 651635, 2014; further: nearly all actives have a fitted effect of over 40% in size
GLP1R inv ag = qHTS of GLP-1 Receptor Inverse Agonists (Inhibition Mode); Glucagon-like peptide 1 receptor (Homo sapiens), P43220; HEK293 GLP-1R CRE-luciferase, luminescence, 24 h; GLP-1R form is constitutively active; Potency, µM (highest dose often 38.3 µM), for the others: top-dose activity change, negative = inhibition, usual class: inhibitors; actives 1.6% (n = 410,000); AID 624417, 2012; further: on the % scale 0 is the no-effect control and ±100 the full control effect; nearly all actives have a fitted effect of over 55% in size
Target sequence (P43220 whole entry, looked up): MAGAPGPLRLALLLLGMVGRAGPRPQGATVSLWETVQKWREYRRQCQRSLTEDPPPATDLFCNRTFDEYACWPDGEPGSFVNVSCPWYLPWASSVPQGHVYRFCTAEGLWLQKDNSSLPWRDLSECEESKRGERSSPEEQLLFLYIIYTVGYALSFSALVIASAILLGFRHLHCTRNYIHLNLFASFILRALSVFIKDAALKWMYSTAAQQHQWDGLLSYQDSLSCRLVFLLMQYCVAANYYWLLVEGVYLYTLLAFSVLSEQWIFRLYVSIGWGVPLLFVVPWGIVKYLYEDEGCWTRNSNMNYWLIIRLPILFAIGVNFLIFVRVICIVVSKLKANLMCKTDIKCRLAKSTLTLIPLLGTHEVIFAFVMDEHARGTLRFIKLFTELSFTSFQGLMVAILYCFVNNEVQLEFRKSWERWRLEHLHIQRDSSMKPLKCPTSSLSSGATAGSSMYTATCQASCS
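Seeding at 200 cells/uL, 12 h culture, 24 hr compound treatment, then luciferase reagent and a luminescence read; cells are HEK293 stably expressing a constitutively active GLP-1R plus cAMP-responsive luciferase.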
TGFb inhibitor = qHTS for Inhibitors of TGF-b | HepG2 CAGA-GFP TGF-b/SMAD3 reporter, GFP fluorescence, 18 h; TGF-beta stimulated, 500 pg/mL final | actives 1.2% (n = 410,000) | Potency, µM (top dose mostly 46.1 µM), without a hit: at the highest dose activity, negative = inhibition, most hits filed as inhibitors; further: on the % scale 0 is the no-effect control and ±100 the full control effect; nearly all actives have a fitted effect of over 65% in size
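Cell-based qHTS in HEPG2 carrying a CAGA-GFP Smad reporter; compounds added before 500 pg/mL final TGF-beta, 18 h incubation at 37 degrees C, GFP fluorescence quantified per cell by imaging cytometry.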
HepG2 viability = qHTS for Inhibitors of TGF-b: Cytotox Counterscreen. Potency, µM (highest dose often 46.1 µM), inactives show at the highest dose activity change, negative = cytotoxicity, most hits filed as cytotoxic. actives 0.76% (n = 410,000). HepG2 CAGA-GFP viability, ATP luminescence, 18 h
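HepG2 CAGA-GFP cells (1000/well, DMEM with 1% FBS) received compound, then TGF-beta at 500 pg/mL final, and were incubated 18 hours at 37 degrees C. Viability was read by CellTiter-Glo luminescence. Media-only wells were set as complete cell-killing and DMSO as no toxicity.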
GLP-1R agonist = qHTS of GLP-1 Receptor Agonists | Glucagon-like peptide 1 receptor (Homo sapiens), P43220 | HEK293 GLP-1R CRE-luciferase, luminescence, 4-6 h; cells express a hypersensitive GLP-1R form | Potency, µM (top dose mostly 45.6 µM), inactives show top-dose activation, usual class: activators | actives 0.007% (n = 380,000) | AID 624172, 2012; further: % of control where 0% means no effect
The depositor's hits bear a star; i = inactive; ? = inconclusive; . = no result given; ! = a repeat was not active. The call rests on the fitted dose curve; in most records, active means well fitted curve in the direction sought with a large enough effect; inconclusive means small, poorly fitted or top-dose-only effect, or another doubt; inactive means no such curve, though single readings can be large; an effect the other way counts as inactive or inconclusive. Potency means the concentration at half of the fitted maximal effect.

SMILES	ATXN2 expr inh	ATXN viability	GLP1R inv ag	TGFb inhibitor	HepG2 viability	GLP-1R agonist
CCC[C@@H](CN[C@@H](CNC)[C@H](C)CC)NCC1CCC(C(C)(C)C)CC1 (stereo not given in full)	?	.	10µM*	?	-118.6%	-14.0%
CC(C)c1ccc(C(=O)NCCCN2CCN(CCCNC(=O)c3ccc(C(C)C)cc3)CC2)cc1	-14.1%	?	?	14.1µM*	17.8µM*	15.5%
COc1cc(-c2cnc3c(NC=O)cc(-c4cccc(NC(C)=O)c4)cn23)cc(OC)c1OC	-12.9%	i	-42.2%	?	8.6%	?
Cc1nn(-c2ccccn2)c2c1C(c1ccccc1Cl)C1=C(N2)c2ccccc2C1=O (stereo not given)	?	2.24µM*	11.7%	-4.2%	-0.9%	0.6%
COC(=O)c1cnc(Nc2nc(C(N)COCc3ccccc3)cs2)nc1C(F)(F)F (stereo not given)	-9.1%	i	20.3%	?	-80.6%	-4.2%
Cc1ccc(NC(=S)N(CCCN2CCCC2)Cc2cccn2Cc2ccc(Cl)cc2)cc1Cl	?	?	?	-4.0%	0.8%	8.8%
CCOC(=O)c1c(C)oc2ccc(O)c(CN(C)C)c12	-7.7%	i	-25.7%	27.6%	13.6%	-15.3%
O=C(OCn1ncc(Br)c(Br)c1=O)c1ccc(F)cc1	7.94µM*	14.1µM*	?	11.2µM*	10µM*	-5.8%
CCCCOCCCNC(=O)C[C@@H]1C[C@@]2(C(=O)OCC)CCCC=C2N(Cc2cccc3ccccc23)C1=O	?	35.5µM*	?	.	.	-3.5%
O=S(=O)(c1ccc(Cl)cc1)N1CCN(C(=S)Nc2ccc(F)c(Cl)c2)CC1	?	i	8.91µM*	?	4.7%	-6.2%
CC(C)(C)c1cc(/C=N/O)cc(C(C)(C)C)c1O	2.2%	i	10µM*	-6.0%	-21.0%	-7.9%
COc1ccc(Cn2c(SCc3cc(C)ccc3C)nc3cc(OC)c(OC)cc3c2=N)cc1	.	.	4.7%	-4.0%	10µM*	2.8%
CCOC(=O)CSC1=C(C#N)C(c2ccc(C)o2)CC(=O)N1 (stereo not given)	-12.9%	?	0.562µM*	?	8.3%	18.2%
O=C(NCCCN1CCOCC1)c1ccc2c(c1)N(Cc1ccccc1)C(=O)c1ccccc1S2	7.4%	i	?	0.2%	-0.7%	-6.2%
COc1cccc(CN2CCC(N(CCc3ccccc3)Cc3ccccc3)CC2)c1OC	-25.9%	i	10µM*	?	-31.2%	-9.2%
Cc1cc(C)c(C(=O)/C=C/c2ccc(C(C)C)cc2)c(=O)[nH]1	?	?	1.41µM*	?	-61.9%	-3.3%
CC(C)C[C@H]1CNC(=S)N1C[C@H]1CCCN1C[C@H](Cc1ccc(O)cc1)N1C[C@H](Cc2ccccc2)N(CC2CCCCC2)C1=S	?	?	?	?	-33.7%	-3.0%
CC(C)=CCC/C(C)=C/CNC(=O)C[C@H]1C[C@H](C(=O)N2CCOCC2)[C@@]2(C)c3[nH]c4cc(-c5ccco5)ccc4c3CCN2C1=O	?	.	?	12.6µM*	-77.3%	0.0%
COc1cc(-c2cnc3ccccc3c2)cc2c1OCCN(C(=O)CCn1nc(C)cc1C)C2	.	i	.	.	.	.
COc1ccc(-c2cn[nH]c2-c2ccc(OC)cc2O)cc1	2.1%	i	10µM*	?	-32.9%	-2.2%
C/C=C1\COC(C(=O)NCc2ccccc2)(C(F)(F)F)C=C1C=C(C)C (stereo not given)	5.6%	i	10µM*	11.2µM*!	-14.7%	8.0%
CC(C)c1cccc(C(C)C)c1OC(=O)[C@H]1OC(C(C)(C)C)=C[C@@H]1c1ccccc1	-1.5%	i	3.9%	2.1%	-7.3%	-1.2%
COc1cccc(/C=C/C(=O)c2ccc(NC3=NCCCS3)cc2)c1	?	.	?	?	-44.6%	8.0%
Clc1ccc2nc[nH]c2c1	.	.	.	-21.2%	-40.6%	.
COc1cc(=O)n2c(c1C(=O)NCc1nonc1C)CCN(Cc1c[nH]c3ccccc13)CC2	.	i	.	.	.	.
SMILES	ATXN2 expr inh	ATXN viability	GLP1R inv ag	TGFb inhibitor	HepG2 viability	GLP-1R agonist
COc1ccc(CNC(=O)[C@]2(C)CCC[C@@]3(C)C4CC[C@@]5(C)C[C@]4(CCC32)CC5=O)cc1 (stereo not given in full)	?	?	10µM*	?	-19.8%	-1.6%
COc1cccc(C(=O)O/N=C(\N)c2ccccn2)c1OC	.	i	7.94µM*	8.1%	-9.4%	-9.5%
Cn1nnnc1Sc1ncnc2scc(-c3ccc(C(F)(F)F)cc3)c12	3.98µM*	11.2µM*	.	?	-111.7%	-5.9%
O=C(Cn1cc(SCc2c(F)cccc2Cl)c2ccccc21)N1CCCCCC1	.	.	10µM*	0.0%	-33.0%	.
CC1C(=O)N(Cc2cn(Cc3ccco3)nn2)CCS(=O)(=O)N1Cc1ccc(-c2ccccc2Cl)cc1 (stereo not given)	-11.5%	11.2µM*	?	?	-31.5%	-0.4%
O=C(NCCc1ccccc1)c1nn(-c2ccc(F)cc2)nc1CO	.	.	10.5%	0.1%	5.4%	.
CCc1ccc(C(=O)NC2=NC(c3cc(OC)ccc3OC)CC(=O)N2)cc1 (stereo not given)	0.5%	i	18.5%	-22.2%	-23.8%	.
CCc1cccc(C)c1NC(=O)CCCn1c(C)c2cnn(-c3ccccc3)c(=O)c2c1C	.	.	?	-26.2%	-20.7%	.
CCOc1ccc(-c2nc(SCC(=O)Nc3ccc4c(c3)OCO4)c(-c3ccc(F)cc3)[nH]2)cc1	3.5%	i	1.3%	-12.6%	-28.3%	.
Cc1ccc(Cl)cc1NC(=O)Cn1cc2c(n1)CCCCC2	6.4%	i	?	-0.3%	-2.9%	.
O=Cc1cccc(C=O)c1	.	.	.	-7.3%	1.4%	.
COc1ccc(C(NC(=O)C2CCN(CCOc3ccc(Cl)cc3Cl)CC2)c2ccccn2)cc1 (stereo not given)	?	?	?	?	-106.6%	2.4%
COc1ccc(N=C2NN=C(c3c(C)[nH]c4ccccc34)CS2)cc1	-22.9%	?	?	?	-21.5%	8.5%
O=C(C[n+]1ccncc1)c1cccc([N+](=O)[O-])c1	.	.	.	?	8.8%	.
O=C(N/N=C/c1cn(-c2ccccc2)nc1-c1cccs1)c1ccc(Cl)cc1	-5.1%	i	6.31µM*	?	-27.1%	3.8%
